Assay results published in the supplement of paper PMC11732987, “Enantioselective OTUD7B fragment discovery through chemoproteomics screening and high-throughput optimisation” (Communications Chemistry, 2025).

Key:
Experiment in all cases: log2 ratio of Biotin-Ahx-Ub-VS probe labelling (fragment/DMSO); higher = less target engagement (more negative = stronger competition), active = hit call of the paper (q ≤ 0.05, log2 ratio ≤ -1)
Conditions in all cases: compound concentration: 200 uM; treatment time: 3 h
USP42 = biological target: T1, USP42 (UniProt Q9H9J4)
T1 sequence (whole entry): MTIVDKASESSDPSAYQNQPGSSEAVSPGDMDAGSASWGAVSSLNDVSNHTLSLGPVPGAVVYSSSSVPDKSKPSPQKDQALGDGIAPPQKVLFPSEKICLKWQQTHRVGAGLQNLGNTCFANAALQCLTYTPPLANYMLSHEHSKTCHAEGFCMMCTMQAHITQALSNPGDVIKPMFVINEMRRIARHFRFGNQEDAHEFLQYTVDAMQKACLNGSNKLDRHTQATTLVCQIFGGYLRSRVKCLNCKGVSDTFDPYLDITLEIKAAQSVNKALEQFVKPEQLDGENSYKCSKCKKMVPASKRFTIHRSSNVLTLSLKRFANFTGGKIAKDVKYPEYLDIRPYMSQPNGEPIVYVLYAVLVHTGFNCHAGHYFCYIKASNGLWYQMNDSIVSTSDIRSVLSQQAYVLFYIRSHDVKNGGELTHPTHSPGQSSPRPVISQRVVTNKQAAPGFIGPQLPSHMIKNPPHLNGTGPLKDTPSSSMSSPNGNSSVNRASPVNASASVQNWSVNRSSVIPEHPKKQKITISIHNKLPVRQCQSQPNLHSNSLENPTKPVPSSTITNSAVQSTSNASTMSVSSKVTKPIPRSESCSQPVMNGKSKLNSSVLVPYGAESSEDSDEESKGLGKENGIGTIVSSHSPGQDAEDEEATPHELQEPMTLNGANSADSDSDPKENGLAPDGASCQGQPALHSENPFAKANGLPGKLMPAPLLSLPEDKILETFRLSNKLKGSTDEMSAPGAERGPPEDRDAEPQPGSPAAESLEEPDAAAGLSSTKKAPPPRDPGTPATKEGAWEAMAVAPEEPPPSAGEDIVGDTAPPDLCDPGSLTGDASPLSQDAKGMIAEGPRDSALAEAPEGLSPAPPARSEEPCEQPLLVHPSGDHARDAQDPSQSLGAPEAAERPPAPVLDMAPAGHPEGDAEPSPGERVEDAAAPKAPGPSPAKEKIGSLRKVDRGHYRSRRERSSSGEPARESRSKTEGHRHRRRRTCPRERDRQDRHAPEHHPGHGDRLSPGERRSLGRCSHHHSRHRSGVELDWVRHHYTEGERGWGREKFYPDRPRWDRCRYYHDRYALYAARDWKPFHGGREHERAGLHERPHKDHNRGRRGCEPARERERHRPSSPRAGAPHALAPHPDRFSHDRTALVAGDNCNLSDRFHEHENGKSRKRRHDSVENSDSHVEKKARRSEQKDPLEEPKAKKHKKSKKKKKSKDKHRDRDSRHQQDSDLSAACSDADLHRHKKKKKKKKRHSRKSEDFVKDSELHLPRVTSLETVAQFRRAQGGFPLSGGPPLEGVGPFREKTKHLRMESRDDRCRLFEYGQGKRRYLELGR
Method in brief: (§1)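 HEK293T lysate, 495 µg per sample in Tris/CHAPS/IGEPAL buffer with protease inhibitors, was treated in triplicate with fragment at 200 µM or vehicle for 3 h and then with Biotin-Ahx-Ub-VS at 0.5 µM final for 1 h. Labelled DUBs were NeutrAvidin-enriched, digested with LysC and trypsin, and run by diaPASEF LC-MS/MS. Spectronaut label-free quantities were global-median-normalised, and values are average log2 fragment/vehicle ratios by unpaired t-test on proteins with ≥2 unique peptides.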

USP46 = USP46 (UniProt P62068)
Method in brief: as §1

USP47 = biological target: T2, USP47 (UniProt Q96K76)
T2 sequence (whole entry): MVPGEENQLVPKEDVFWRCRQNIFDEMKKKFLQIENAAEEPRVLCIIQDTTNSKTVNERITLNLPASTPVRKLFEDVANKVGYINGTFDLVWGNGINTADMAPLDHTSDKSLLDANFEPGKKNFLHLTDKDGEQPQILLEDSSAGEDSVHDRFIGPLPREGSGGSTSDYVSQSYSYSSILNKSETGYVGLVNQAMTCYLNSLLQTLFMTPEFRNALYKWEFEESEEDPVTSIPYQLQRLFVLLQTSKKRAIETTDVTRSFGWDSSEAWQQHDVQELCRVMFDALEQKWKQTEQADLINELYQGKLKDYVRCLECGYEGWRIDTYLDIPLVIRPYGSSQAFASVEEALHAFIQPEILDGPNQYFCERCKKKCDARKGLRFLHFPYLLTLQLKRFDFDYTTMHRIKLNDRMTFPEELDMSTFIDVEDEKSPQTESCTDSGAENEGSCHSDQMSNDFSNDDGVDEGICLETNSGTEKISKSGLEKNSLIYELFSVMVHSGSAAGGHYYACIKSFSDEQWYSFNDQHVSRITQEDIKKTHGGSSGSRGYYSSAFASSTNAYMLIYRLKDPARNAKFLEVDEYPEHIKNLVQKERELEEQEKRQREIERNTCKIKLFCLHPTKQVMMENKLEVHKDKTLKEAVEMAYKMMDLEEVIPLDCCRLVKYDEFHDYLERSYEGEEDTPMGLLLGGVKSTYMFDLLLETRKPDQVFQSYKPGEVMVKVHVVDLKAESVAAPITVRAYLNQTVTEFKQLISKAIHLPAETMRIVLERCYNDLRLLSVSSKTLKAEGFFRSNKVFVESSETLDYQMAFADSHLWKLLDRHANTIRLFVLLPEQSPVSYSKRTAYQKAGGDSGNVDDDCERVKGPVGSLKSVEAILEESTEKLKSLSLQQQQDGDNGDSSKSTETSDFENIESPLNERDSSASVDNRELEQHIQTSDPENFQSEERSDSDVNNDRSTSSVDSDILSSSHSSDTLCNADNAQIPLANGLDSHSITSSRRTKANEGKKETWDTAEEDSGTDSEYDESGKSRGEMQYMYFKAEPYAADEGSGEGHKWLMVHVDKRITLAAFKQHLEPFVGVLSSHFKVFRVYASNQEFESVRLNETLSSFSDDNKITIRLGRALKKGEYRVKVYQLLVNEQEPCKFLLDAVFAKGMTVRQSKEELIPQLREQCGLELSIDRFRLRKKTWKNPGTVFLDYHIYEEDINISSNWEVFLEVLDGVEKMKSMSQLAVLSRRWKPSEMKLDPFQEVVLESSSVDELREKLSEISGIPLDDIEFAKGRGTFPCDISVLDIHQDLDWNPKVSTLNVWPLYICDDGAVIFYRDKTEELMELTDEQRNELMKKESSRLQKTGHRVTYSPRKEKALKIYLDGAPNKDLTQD
Method in brief: as §1

USP48 = biological target: T3, USP48 (UniProt Q86UV5)
T3 sequence (whole entry): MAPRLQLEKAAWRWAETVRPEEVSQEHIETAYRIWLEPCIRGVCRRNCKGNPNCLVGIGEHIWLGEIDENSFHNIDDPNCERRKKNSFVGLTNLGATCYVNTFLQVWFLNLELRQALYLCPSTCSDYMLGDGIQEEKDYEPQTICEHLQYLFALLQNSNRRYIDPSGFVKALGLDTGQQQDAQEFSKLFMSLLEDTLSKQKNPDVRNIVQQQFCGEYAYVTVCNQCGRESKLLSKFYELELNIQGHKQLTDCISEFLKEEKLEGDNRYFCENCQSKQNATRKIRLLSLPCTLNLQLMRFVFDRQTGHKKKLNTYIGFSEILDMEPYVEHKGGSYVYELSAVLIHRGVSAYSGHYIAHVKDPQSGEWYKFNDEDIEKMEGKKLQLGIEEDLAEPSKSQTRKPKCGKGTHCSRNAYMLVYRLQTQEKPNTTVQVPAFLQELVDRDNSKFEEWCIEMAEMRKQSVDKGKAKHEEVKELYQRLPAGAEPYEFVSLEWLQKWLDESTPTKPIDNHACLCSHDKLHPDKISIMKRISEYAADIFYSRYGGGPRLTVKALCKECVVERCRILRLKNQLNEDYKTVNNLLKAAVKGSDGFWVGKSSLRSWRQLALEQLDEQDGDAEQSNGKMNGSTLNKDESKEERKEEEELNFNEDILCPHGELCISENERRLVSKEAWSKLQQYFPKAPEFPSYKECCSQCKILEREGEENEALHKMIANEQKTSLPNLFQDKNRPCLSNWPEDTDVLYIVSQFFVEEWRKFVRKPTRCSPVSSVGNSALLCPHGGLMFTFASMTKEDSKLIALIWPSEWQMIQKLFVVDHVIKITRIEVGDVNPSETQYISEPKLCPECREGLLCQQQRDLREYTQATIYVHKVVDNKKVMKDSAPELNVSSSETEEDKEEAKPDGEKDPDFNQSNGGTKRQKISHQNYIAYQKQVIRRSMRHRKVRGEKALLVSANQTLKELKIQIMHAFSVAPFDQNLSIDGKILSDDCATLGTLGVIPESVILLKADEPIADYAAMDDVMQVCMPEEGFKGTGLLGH
Method in brief: as §1

USP5 = biological target: T4, USP5 (UniProt P45974)
T4 sequence (whole entry): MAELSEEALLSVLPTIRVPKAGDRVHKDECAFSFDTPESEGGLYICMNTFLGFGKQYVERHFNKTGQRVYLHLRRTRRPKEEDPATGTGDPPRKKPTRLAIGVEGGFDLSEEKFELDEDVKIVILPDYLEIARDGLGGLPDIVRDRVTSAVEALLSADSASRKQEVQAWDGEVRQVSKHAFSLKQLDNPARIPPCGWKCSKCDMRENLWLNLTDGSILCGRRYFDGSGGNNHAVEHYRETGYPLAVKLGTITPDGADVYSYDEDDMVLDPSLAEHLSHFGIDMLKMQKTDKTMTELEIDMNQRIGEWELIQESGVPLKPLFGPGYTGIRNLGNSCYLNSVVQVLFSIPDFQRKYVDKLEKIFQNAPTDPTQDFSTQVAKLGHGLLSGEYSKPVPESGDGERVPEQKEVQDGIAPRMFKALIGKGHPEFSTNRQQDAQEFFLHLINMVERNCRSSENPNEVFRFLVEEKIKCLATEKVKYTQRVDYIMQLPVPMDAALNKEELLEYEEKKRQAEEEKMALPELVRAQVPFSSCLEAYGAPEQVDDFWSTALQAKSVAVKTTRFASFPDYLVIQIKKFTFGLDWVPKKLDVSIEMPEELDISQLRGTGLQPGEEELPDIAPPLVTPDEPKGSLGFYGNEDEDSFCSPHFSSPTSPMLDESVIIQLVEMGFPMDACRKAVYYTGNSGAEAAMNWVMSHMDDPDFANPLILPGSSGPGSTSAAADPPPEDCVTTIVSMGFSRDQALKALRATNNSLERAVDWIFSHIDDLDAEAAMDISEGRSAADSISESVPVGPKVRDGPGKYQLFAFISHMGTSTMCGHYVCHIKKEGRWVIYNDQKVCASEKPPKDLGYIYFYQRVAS
Method in brief: as §1

USP54 = USP54 (UniProt Q70EL1)
Method in brief: as §1

USP7 = USP7 (UniProt Q93009)
Method in brief: as §1

USP8 = biological target: T5, USP8 (UniProt P40818)
T5 sequence (whole entry): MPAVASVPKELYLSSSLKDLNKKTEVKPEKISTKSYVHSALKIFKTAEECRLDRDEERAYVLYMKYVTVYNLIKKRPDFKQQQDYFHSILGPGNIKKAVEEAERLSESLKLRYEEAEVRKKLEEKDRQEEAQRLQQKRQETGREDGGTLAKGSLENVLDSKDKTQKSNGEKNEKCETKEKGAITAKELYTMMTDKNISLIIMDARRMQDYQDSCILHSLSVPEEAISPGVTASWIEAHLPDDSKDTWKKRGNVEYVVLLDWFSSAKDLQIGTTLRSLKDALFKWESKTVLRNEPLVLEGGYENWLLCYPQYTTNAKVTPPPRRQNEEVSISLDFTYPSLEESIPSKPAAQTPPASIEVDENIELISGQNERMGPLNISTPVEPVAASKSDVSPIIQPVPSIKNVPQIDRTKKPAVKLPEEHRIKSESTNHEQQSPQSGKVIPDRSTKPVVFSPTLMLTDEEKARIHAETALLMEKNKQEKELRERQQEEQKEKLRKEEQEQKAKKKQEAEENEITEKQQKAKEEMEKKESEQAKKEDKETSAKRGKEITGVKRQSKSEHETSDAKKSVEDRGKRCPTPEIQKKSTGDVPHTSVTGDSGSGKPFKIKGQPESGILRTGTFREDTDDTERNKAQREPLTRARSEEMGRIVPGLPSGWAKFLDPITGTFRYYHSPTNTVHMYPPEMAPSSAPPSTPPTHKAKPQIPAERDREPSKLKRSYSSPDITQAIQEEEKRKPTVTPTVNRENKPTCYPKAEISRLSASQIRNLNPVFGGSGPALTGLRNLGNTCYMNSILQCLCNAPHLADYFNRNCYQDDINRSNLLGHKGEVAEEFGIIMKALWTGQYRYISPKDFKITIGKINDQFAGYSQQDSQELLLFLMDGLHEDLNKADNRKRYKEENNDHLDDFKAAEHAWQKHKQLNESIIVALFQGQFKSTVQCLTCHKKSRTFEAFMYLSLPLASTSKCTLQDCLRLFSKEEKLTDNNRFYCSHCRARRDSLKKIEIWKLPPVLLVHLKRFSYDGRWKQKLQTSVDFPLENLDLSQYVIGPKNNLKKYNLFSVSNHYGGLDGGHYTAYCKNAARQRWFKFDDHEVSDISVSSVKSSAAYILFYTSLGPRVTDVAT
Method in brief: as §1

USP9X = USP9X (UniProt Q93008)
Method in brief: as §1

UniProt O00487 = biological target: UniProt O00487
Method in brief: as §1

Measured: log2 ratio of Biotin-Ahx-Ub-VS probe labelling

Chain of USP7 (Q93009 whole entry, looked up): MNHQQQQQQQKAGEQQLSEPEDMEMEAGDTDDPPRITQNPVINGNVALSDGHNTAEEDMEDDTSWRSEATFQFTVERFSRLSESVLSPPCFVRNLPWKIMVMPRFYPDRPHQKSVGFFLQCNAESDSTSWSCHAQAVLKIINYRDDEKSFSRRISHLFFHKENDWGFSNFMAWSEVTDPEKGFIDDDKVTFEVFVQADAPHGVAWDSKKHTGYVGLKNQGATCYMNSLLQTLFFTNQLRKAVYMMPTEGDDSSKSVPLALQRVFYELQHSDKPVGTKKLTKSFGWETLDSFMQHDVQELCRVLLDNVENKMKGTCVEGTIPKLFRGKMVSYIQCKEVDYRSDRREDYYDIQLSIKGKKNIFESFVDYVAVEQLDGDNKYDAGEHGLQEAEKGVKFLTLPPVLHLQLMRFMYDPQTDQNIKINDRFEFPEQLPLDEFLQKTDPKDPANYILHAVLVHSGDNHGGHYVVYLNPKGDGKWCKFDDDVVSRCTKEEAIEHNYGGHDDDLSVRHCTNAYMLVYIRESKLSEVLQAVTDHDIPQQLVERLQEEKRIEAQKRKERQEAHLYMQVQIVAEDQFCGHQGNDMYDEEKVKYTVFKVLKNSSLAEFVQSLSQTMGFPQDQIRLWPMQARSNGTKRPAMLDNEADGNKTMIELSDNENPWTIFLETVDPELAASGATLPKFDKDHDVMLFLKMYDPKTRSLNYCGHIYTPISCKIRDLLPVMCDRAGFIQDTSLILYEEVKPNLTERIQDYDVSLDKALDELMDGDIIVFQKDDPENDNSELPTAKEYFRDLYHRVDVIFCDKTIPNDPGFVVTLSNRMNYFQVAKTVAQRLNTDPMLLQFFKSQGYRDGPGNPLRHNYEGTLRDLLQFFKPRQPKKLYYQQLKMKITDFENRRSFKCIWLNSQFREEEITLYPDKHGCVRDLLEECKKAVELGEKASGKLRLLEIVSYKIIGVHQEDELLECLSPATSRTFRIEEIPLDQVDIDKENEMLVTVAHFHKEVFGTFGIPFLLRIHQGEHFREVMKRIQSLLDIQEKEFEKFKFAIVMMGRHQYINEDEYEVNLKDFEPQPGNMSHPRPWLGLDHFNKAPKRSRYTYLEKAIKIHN
Chain of USP54 (Q70EL1 whole entry): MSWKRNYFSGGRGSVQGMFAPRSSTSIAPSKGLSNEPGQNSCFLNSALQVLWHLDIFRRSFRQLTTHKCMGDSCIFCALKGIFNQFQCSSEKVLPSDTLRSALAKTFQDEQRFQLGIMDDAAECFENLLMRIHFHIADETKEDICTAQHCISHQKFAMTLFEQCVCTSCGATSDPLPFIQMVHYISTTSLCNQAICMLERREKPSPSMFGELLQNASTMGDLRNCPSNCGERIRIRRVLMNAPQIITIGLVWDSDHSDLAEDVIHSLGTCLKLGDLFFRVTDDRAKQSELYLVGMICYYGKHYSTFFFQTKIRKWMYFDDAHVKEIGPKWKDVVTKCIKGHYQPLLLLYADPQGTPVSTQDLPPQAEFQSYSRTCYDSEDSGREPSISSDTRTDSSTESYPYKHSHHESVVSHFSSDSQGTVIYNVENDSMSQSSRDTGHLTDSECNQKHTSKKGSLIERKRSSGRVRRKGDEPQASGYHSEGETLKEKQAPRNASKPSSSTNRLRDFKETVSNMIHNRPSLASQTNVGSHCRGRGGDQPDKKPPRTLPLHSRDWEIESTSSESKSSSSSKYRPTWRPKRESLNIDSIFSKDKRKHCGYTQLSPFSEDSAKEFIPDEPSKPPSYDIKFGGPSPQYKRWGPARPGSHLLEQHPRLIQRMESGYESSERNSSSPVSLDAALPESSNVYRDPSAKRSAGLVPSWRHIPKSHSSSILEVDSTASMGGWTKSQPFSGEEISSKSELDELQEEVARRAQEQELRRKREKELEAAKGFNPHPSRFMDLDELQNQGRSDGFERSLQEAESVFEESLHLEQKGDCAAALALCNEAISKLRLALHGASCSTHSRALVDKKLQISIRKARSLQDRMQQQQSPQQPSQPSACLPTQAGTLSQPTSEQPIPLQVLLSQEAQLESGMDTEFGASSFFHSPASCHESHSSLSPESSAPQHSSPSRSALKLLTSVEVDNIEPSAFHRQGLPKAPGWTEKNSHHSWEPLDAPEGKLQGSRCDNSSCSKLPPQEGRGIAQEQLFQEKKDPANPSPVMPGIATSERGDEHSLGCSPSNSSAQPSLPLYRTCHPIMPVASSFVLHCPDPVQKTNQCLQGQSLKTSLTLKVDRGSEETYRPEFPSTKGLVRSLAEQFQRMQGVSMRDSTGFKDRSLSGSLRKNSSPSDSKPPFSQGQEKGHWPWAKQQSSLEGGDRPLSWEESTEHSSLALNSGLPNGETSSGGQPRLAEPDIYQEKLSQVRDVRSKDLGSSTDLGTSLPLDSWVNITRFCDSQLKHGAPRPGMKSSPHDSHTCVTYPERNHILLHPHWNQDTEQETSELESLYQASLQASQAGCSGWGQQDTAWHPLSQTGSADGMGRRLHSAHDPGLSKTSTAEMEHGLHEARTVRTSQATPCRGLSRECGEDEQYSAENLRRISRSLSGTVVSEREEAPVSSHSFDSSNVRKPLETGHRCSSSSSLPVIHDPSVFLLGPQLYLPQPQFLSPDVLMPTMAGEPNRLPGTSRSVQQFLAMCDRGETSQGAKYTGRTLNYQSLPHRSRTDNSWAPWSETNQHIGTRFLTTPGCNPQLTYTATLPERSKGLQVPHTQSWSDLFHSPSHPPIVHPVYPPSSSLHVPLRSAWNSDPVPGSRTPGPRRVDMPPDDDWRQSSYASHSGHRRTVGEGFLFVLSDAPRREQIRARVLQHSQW
Chain of USP46 (P62068 whole entry): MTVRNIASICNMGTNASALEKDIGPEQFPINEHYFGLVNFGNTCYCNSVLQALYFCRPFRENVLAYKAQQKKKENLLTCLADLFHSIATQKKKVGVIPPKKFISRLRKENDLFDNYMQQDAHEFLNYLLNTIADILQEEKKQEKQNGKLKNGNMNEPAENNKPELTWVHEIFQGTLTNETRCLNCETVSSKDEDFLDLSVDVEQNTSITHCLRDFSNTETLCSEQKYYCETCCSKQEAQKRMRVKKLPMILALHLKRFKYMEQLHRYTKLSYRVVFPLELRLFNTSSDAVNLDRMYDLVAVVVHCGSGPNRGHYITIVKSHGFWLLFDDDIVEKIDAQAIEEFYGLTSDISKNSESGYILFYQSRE
Chain of UniProt O00487 (O00487 whole entry): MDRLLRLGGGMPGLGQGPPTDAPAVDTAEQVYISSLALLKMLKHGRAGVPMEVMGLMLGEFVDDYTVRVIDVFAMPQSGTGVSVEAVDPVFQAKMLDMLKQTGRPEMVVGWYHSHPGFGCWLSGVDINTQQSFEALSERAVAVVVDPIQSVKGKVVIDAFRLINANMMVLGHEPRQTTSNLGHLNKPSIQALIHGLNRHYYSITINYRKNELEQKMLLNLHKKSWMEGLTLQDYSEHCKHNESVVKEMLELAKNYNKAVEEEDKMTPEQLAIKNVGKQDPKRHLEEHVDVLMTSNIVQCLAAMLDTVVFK

CN(Cc1nc2ccccc2[nH]1)C(=O)CCl.Cl
inactive: USP42 0.698 | USP46 -0.254 | USP47 -0.178 | USP5 0.118 | USP54 -0.517 | USP8 -0.0998 | USP9X -0.057 | UniProt O00487 -0.00224
active: USP48 -1.14 | USP7 -1.36
